Source: PubChem BioAssay (Broad Institute)
CD40 NFkB inh: CD40 pathway inhibition in BL2 cells | BL2 NF-kB luciferase reporter, CD40L-induced, 4 h | inhibition, % at 10 µM | hit rate 0.94% among 83,000 | AID 1053188;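 active = mean inhibition of at least 50% with a set share of replicates also reaching that level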;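 also: 0% = neutral control wells and 100% = IKK inhibitor VII at 50 µM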
Starred values were filed as active, the others as inactive; [ ] = dose if it differs, or a comment. Shown is part of a subset that was picked to be rich in hits.

SMILES	CD40 NFkB inh
COc1ccc(OC(=O)N(C)C[C@@H]2OCc3ccccc3-c3c(n(C)c4ccccc34)C(=O)N([C@@H](C)CO)C[C@@H]2C)cc1	13
Cc1cccc(S(=O)(=O)N2[C@@H]3Cn4c(ccc(-c5ccc(F)cc5)c4=O)[C@H]2[C@@H](C(=O)O)[C@@H]3CO)c1	-7[25 µM]
CCCNC(=O)N1[C@@H]2c3ccc(-c4ccccc4OC)c(=O)n3C[C@H]1[C@H](CO)[C@H]2C(=O)OC	-1[25 µM]
CN1[C@@H]2c3cccc(=O)n3C[C@H]1[C@H](CO)[C@H]2C(=O)NCC1CC1	15
COC(=O)[C@@H]1[C@@H](CO)[C@@H]2Cn3c(cccc3=O)[C@H]1N2C(=O)C1CC1	-9[25 µM]
CN(C(=O)Cc1ccccc1)C(CN1CCCC1)c1ccccc1 (stereo not drawn)	6[25 µM]
O=C(Cc1cccnc1)N1CCCCN2[C@H](C1)[C@H](c1ccc(C#CC3(O)CCCC3)cc1)[C@@H]2CO	2[25 µM]
N#Cc1ccc(-c2ccc([C@H]3[C@@H](CO)N4CCCCN(C(=O)Cc5ccccc5)C[C@H]34)cc2)cc1	2[25 µM]
O=C1NC2C(O)C(O)C(O)C(O)C2c2cc3c(c(O)c21)OCO3 (stereo not drawn)	97*
COC(=O)[C@@H]1[C@@H](CO)[C@@H]2Cn3c(ccc(-c4ccc(F)cc4)c3=O)[C@H]1N2C(=O)c1ccccc1F	-13[25 µM]
CC(=O)C1CCC2C3CCC4CC(O)CCC4(C)C3CCC12C#N (stereo not drawn)	1
C=C(C)[C@@H]1CCC(C)=C[C@H]1c1c(OC)cc(C)cc1OC	5[25 µM]
C[C@]12CC[C@H](O)C[C@H]1CC[C@@H]1[C@@H]2CC[C@]2(C)[C@@H](c3ccc(=O)oc3)CC[C@]12O	58*[25 µM]
O=C(Cc1ccccn1)N1CCCCN2[C@@H](CO)[C@@H](c3ccc(-c4ccccc4F)cc3)[C@@H]2C1	15[25 µM]
CC(C)NC(=O)N1C[C@@H]2C(c3ccc(Br)cc3)[C@H](C1)N2CC1CC1 (stereo partly drawn)	18
COC(=O)[C@@H]1[C@@H](CO)[C@@H]2Cn3c(ccc(-c4cccc(C(=O)N(C)C)c4)c3=O)[C@H]1N2CC1CC1	-7[25 µM]
COC(=O)C1=C(C(=O)OC)C2OC1c1cc3ccccc3cc12	103*
COC(=O)[C@H]1[C@H](CO)[C@H]2Cn3c(ccc(-c4cccc(C(=O)N(C)C)c4)c3=O)[C@@H]1N2C(=O)NC(C)C	-3[25 µM]
Clc1ccc(CSC(Cn2ccnc2)c2ccc(Cl)cc2Cl)cc1 (stereo not drawn)	49*
C=CCN1[C@@H]2CN(C(=O)NC(C)C)C[C@H]1C2c1ccccc1 (stereo partly drawn)	-2
C[C@@H]1CN([C@@H](C)CO)C(=O)c2c(c3ccccc3n2C)-c2ccccc2CO[C@H]1CN(C)C(=O)Oc1ccccc1	34
O=C(Cc1ccccn1)N1CCCCN2[C@H](CO)[C@H](c3ccc(-c4ccccc4F)cc3)[C@H]2C1	-15[25 µM]
COC(=O)[C@H]1[C@H](CO)[C@H]2Cn3c(ccc(-c4ccccc4)c3=O)[C@@H]1N2S(=O)(=O)c1ccccc1C	-12[25 µM]
COC(=O)[C@@H]1[C@@H](CO)[C@@H]2Cn3c(ccc(-c4cccc(F)c4)c3=O)[C@H]1N2Cc1cccnc1	-9[25 µM]
COc1ccccc1CN1[C@H](CO)[C@H](c2ccccc2)C12CN(C(=O)Cc1ccccc1)C2	20[25 µM]
SMILES	CD40 NFkB inh
CC1=C(O)C(=O)C=C2C1=CC=C1C2(C)CCC2(C)C3CC(C)(C(=O)O)CCC3(C)CCC12C (stereo not drawn)	110*
COc1cc(C2c3cc4c(cc3CC3COC(=O)C32)OCO4)cc(OC)c1O (stereo not drawn)	-45
O=C(Cc1cccnc1)N1CCCCN2[C@H](CO)[C@@H](c3ccc(C#CC4CCCC4)cc3)[C@@H]2C1	-9[25 µM]
O=C(O)C[C@H]1CC[C@@H]2NC[C@H](O)COC[C@H]2O1	-1[25 µM]
CS(=O)(=O)N1CC2NC(C1)C2c1ccc(Br)cc1 (stereo not drawn)	-5
CC12CCC3C(CCC4(O)CC(O)CCC34C=O)C1(O)CCC2C1=CC(=O)OC1 (stereo not drawn)	75*
CN1C2CN(CC(F)(F)F)CC1C2c1ccc(Br)cc1 (stereo not drawn)	-3
O=C(O)[C@H]1[C@H](CO)[C@H]2Cn3c(ccc(-c4ccc(F)cc4)c3=O)[C@@H]1N2CC1CCCC1	7
CCOC(=O)c1ncn2c1C1CCCN1C(=O)c1cc(OC)ccc1-2 (stereo not drawn)	4[25 µM]
C[C@@H]1CN([C@@H](C)CO)C(=O)c2c(c3ccccc3n2C)-c2ccccc2CO[C@@H]1CN(C)C(=O)Oc1ccccc1	0
O=C1CNC[C@H]2[C@@H](c3ccc(Br)cc3)[C@@H](CO)N12	10
